Assay results as given in the supplement of paper PMC12819154, “High-throughput peptide-centric local stability assay extends protein–ligand identification to membrane proteins, tissues and bacteria” (Nature Structural & Molecular Biology, 2025).

Compound: Nc1ncnc2c1ncn2[C@@H]1O[C@H](COP(=O)(O)OP(=O)(O)OP(=O)(O)O)[C@@H](O)[C@H]1O [adenosine 5'-triphosphate]
Assay: log2 fold change of tryptic peptide abundance, ligand vs vehicle (limited proteolysis) (log2 ratio); higher = more trypsin-susceptible (destabilized)
Settings: ligand concentration: 5 mM; sample: E. coli desalted lysate; replicate design: treated before aliquoting
Procedure: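 HT-PELSA: desalted E. coli K-12 BW25113 lysate (with 12 mM MgCl2) incubated with 5 mM ATP (pH 7) or water for 30 min at 25 C, then a 4 min trypsin pulse at 22 C. Peptides were quantified by DIA-MS (4 replicates). Value is the peptide log2 fold change (treated/control); negative = stabilized. Scale: negative = ligand-stabilized region.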
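Further: lysate desalted by size exclusion to strip endogenous ATP, peptide intensities built from DIA-NN precursor signals, and peptides missing any value discarded before comparison.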

Target | log2 fold change
UniProt P77499 (peptide sequence: SVNVGFSGGEK, peptide start residue: 141) | -0.896
UniProt P08200 (peptide sequence: AAIEYAIANDRDSVTLVHK, peptide start residue: 212) | -0.698
UniProt P27298 (peptide sequence: DGDHYATLNTAQK, peptide start residue: 115) | 1.13
UniProt P07001 (peptide sequence: FFTGQITAAGK, peptide start residue: 152) | -0.651
UniProt P03841 (peptide sequence: STFISSVKGKG, peptide start residue: 296) | 0.922
UniProt P24255 (peptide sequence: KHNGHWTVELNSDSIPR, peptide start residue: 280) | 0.899
UniProt P27296 (peptide sequence: SIPHIIVTSATLR, peptide start residue: 451) | -2.01
UniProt Q46856 (peptide sequence: IDAAIAATR, peptide start residue: 323) | -1.68
UniProt P37747 (peptide sequence: DKDSLASK, peptide start residue: 216) | -0.827
UniProt P06966 (peptide sequence: ISHVSVSQWER, peptide start residue: 32) | -1
UniProt P35340 (peptide sequence: MTLTEIVAKIDTGAEKR, peptide start residue: 186) | 1.22
UniProt P0A8F8 (peptide sequence: AILYGDKITPSMAK, peptide start residue: 550) | -0.631
UniProt P77258 (peptide sequence: DENGQAIR, peptide start residue: 136) | -0.737
UniProt P13458 (peptide sequence: NQPDGNLQVPR, peptide start residue: 103) | -0.895
UniProt P31663 (peptide sequence: VLSSIADKLQAGER, peptide start residue: 207) | -3.26
UniProt P30958 (peptide sequence: FANWPVR, peptide start residue: 673) | -0.413
UniProt P08957 (peptide sequence: SRIGQEQLQFYR, peptide start residue: 61) | 1.09
UniProt P42632 (peptide sequence: IKALPTYR, peptide start residue: 593) | 0.596
UniProt P77735 (peptide sequence: LGMDYVDILQIHR, peptide start residue: 116) | -0.843
UniProt P52612 (peptide sequence: DRGQHVLLIMDSLTR, peptide start residue: 262) | -1.35
UniProt P76010 (peptide sequence: FLNVSPTVER, peptide start residue: 213) | -1.34
UniProt P13009 (peptide sequence: DQVEDYAR, peptide start residue: 1198) | -1.27
UniProt P0A6B4 (peptide sequence: QLAIFNTFCEGKPGQR, peptide start residue: 174) | 0.707

Target | log2 fold change
UniProt P76330 (peptide sequence: FGHQAGDR, peptide start residue: 447) | -3.47
UniProt P77555 (peptide sequence: VEYYAER, peptide start residue: 49) | -0.74
UniProt P0A9B6 (peptide sequence: SLQSLPWR, peptide start residue: 82) | -0.912
UniProt P33650 (peptide sequence: AYAGEASQHLDAALAR, peptide start residue: 217) | 0.832
UniProt P37648 (peptide sequence: DKGLPEEEFNALVAQK, peptide start residue: 363) | 0.498
UniProt P00452 (peptide sequence: FYDAVSTFK, peptide start residue: 196) | -3.51
UniProt P0ADZ7 (peptide sequence: DFVAAVLPK, peptide start residue: 96) | -0.282
UniProt P00946 (peptide sequence: FEAKPANQLLTQPVK, peptide start residue: 293) | -0.633
UniProt P69789 (peptide sequence: LYSKAEYK, peptide start residue: 48) | -1.96
UniProt P16095 (peptide sequence: VGIGPSSSHTVGPMK, peptide start residue: 10) | 0.369
UniProt P37327 (peptide sequence: AMAIHEHIR, peptide start residue: 37) | -0.62
UniProt P0AFU8 (peptide sequence: FSDEIGGHLMSGHIMTTAEVAK, peptide start residue: 90) | 0.559
UniProt P27833 (peptide sequence: LCGDGGFTR, peptide start residue: 26) | -0.494
UniProt P00562 (peptide sequence: ILDEAGLPGELR, peptide start residue: 375) | 0.23
UniProt P25888 (peptide sequence: DLMASAQTGTGK, peptide start residue: 40) | -1.66
UniProt P05041 (peptide sequence: APFSAFLR, peptide start residue: 239) | 0.459
UniProt P76245 (peptide sequence: TPFVAHPALHS, peptide start residue: 331) | 1.1
UniProt Q47146 (peptide sequence: GITLPSNSTGGVK, peptide start residue: 375) | -0.706
UniProt P24192 (peptide sequence: PAPQQVCDDPR, peptide start residue: 310) | -0.597
UniProt P00550 (peptide sequence: GASPLSAGDVTNDLSHVRK, peptide start residue: 361) | 0.413
UniProt P0DMC5 (peptide sequence: FTDTGCIVLHVR, peptide start residue: 600) | -1.13
UniProt P43672 (peptide sequence: LMLGQLQADSGR, peptide start residue: 364) | -0.906
UniProt P36547 (peptide sequence: TANLHHLYHEPLPENLK, peptide start residue: 6) | -0.813

Target | log2 fold change
UniProt Q46889 (peptide sequence: LQQEGYR, peptide start residue: 188) | -0.564
UniProt P0DPP7 (peptide sequence: NKYLNSTR, peptide start residue: 41) | 0.633
UniProt P09546 (peptide sequence: IYAPVGTHETLLAYLVRR, peptide start residue: 539) | 0.991
UniProt P31475 (peptide sequence: AHLNTLMAEMAALKENFRR, peptide start residue: 132) | 0.66
UniProt P77754 (peptide sequence: DLNLTDAQK, peptide start residue: 54) | -0.35
UniProt P36672 (peptide sequence: LRFVLNQPANARPK, peptide start residue: 33) | 0.581
UniProt P75829 (peptide sequence: EIAEIASK, peptide start residue: 298) | -0.281
UniProt P37028 (peptide sequence: IVALKPDLVIAWR, peptide start residue: 74) | 0.465
UniProt P55734 (peptide sequence: LRHEQIIFHCQAGKR, peptide start residue: 55) | 0.948
UniProt P17117 (peptide sequence: ESRPFILDYLHK, peptide start residue: 223) | 1.13
UniProt P30014 (peptide sequence: TAVLFCEIVNR, peptide start residue: 190) | -2.04
UniProt P56579 (peptide sequence: MGIQLEQK, peptide start residue: 172) | 0.509
UniProt P75828 (peptide sequence: YLDIINR, peptide start residue: 246) | -2.12
UniProt P76550 (peptide sequence: PISNGAFYR, peptide start residue: 210) | -0.83
UniProt P22188 (peptide sequence: LWCVFGCGGDRDK, peptide start residue: 380) | -1.25
UniProt P31060 (peptide sequence: ALAGELPLLKGER, peptide start residue: 48) | -1.32
UniProt P08142 (peptide sequence: KRFTGAEFIVHFLEQQGIK, peptide start residue: 11) | 1.49
UniProt P21599 (peptide sequence: VLEVQGMK, peptide start residue: 138) | -1
UniProt P32143 (peptide sequence: AGIPDCDQTR, peptide start residue: 282) | -2.48
UniProt P09832 (peptide sequence: HVTCAYR, peptide start residue: 313) | 0.367
UniProt P23862 (peptide sequence: KRIQHQDFER, peptide start residue: 111) | 1.03
